# Screens as filed in PubChem.
# Hits are enriched below; roughly 4% of the tested compounds scored in any of these assays.
# Shn3 inh set2 – inhibitors of Schnurri-3 3'UTR reporter in osteoblasts; Clone20 osteoblast Shn3 3'UTR firefly luciferase, 24 h; actives 0.52% (n = 360,000); AID 588674; inhibition, % at 12.5 µM;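 active = mean inhibition of at least 75% with every replicate also reaching 75%; inconclusive = mean inhibition at least 75% but some replicate below; inactive = mean inhibition below 75%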;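 also: 0% = median of neutral control wells and 100% = pilot-screen positive control compound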
# PAX8 reporter – inhibitors of PAX8 transcriptional activity in RMG-I cells; RMG-I TPO-luciferase reporter, SteadyGlo, 24 h; inhibition, % at 12.6 µM; actives 1.2% (n = 360,000);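 active = mean replicate inhibition at least 60% with every replicate also reaching 60%; inconclusive = only one of the two criteria is met; inactive = mean below 60% and not all replicates reaching 60%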;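 also: luciferase light reporting Pax8 driven TPO promoter activity; plate controls were median of neutral control wells for no effect and mitoxantrone controls for full effect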
# Mdm2 MdmX PPI – disrupts the human Mdm2-MdmX interaction; O15151+Q00987; SaOS-2 split-luciferase Mdm2/MdmX complementation, luminescence; inhibition, % at 8 µM; actives 3% (n = 330,000);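 active = inhibition of at least 50% at 8 µM in the primary screen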
# Target sequence (O15151 whole entry, looked up): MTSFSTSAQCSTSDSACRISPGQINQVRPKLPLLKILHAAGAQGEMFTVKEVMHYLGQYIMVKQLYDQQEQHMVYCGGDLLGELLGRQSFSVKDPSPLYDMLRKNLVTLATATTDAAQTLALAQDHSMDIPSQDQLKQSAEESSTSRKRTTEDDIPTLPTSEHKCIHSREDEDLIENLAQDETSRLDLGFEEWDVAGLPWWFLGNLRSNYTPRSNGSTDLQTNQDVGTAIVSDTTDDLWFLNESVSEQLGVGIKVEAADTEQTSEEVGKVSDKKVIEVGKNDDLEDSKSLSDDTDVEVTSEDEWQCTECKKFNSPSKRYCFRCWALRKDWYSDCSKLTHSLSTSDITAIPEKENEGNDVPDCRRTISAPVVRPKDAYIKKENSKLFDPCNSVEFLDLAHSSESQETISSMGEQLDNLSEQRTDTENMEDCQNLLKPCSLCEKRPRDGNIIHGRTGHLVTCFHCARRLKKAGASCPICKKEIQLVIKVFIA
# Target sequence (Q00987 whole entry, looked up): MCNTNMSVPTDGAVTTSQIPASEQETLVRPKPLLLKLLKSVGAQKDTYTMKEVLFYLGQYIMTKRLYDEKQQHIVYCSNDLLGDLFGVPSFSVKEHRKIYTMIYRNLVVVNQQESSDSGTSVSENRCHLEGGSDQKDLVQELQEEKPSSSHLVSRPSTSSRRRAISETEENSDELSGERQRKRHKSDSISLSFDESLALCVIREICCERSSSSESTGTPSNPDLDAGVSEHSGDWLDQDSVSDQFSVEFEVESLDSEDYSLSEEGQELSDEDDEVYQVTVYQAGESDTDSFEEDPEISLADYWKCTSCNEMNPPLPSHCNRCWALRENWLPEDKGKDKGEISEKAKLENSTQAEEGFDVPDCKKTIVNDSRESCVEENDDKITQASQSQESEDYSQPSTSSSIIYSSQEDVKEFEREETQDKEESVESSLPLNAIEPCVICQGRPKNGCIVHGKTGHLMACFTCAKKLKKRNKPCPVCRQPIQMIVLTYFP
# CSC inhib – blocks cancer stem cells | cancer stem cell-like cells viability, luminescence | inhibition, % at 7.5 µM | actives 1.1% (n = 300,000); in the data active = inhibition above about 75%; inconclusive = no clear call, values can overlap the other calls; tested in HMLE shEcad cells
# Gli-Sufu antag – antagonists of Gli-Sufu signaling; Sufu-KO-LIGHT fibroblasts, Gli luciferase reporter luminescence; inhibition, % at 5 µM; actives 0.74% (n = 340,000); AID 588413;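 active = inhibition above about 55%, limit read from the data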;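 also: 0% = DMSO-treated cells and 100% = wells with medium but no cells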
# Beta apoptosis – blocks beta cell apoptosis | INS-1E cytokine-induced death, ATP luminescence, 48 h; percent of positive-control rescue, neutral wells zero | protection from apoptosis, % (concentration not given with the values) | actives 0.8% (n = 300,000) | AID 435005;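 active = Every replicate reaches about 75%, or at least half do and their mean reaches it too, limit read from the data; inconclusive = At least half of replicates reach the limit but their mean does not; inactive = Under half of replicates reach the limit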;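 also: 0% = cytokine-treated negative control wells and 100% = positive control rescue; higher means more ATP so stronger rescue from cytokine killing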
# Mdm2 MdmX conf – confirmation of human Mdm2/MdmX interaction inhibitors; Mdm2-MdmX binding, luminescent assay; inhibition, % at 8 µM; shares compounds with Mdm2 MdmX PPI; AID 489028; actives 55% (n = 10,000); in the data active = inhibition above about 40%
# Full FLuc ctr – counter-screen for Mdm2/MdmX inhibitors: full-length luciferase; inhibition, % at 8 µM; shares compounds with Mdm2 MdmX PPI; SaOS-2 full-length luciferase counterscreen, luminescence; actives 77% (n = 6,200);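 active = mean inhibition at 8 µM reaching about 37%, which flags the compound as non-specific, limit read from the data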;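 also: p53-null SaOS-2 cells with luciferase driven by a doxycycline-inducible promoter; compound on cells about two nights before reading with doxycycline added after day one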
# * marks the source's active call; other numbers are inactive results; ? = inconclusive; . = no result shown.
SMILES,Shn3 inh set2,PAX8 reporter,Mdm2 MdmX PPI,CSC inhib,Gli-Sufu antag,Beta apoptosis,Mdm2 MdmX conf,Full FLuc ctr
COc1cccc(C2CC(c3c(-c4ccccc4)c4cc(Cl)ccc4[nH]c3=O)=NN2S(C)(=O)=O)c1OC (stereo unspecified),6,.,50*,16,25,20,32,69*
CC1=Nc2cc(C(=O)NCCN3CCOCC3)ccc2Sc2c(C)ccc(C)c21,33,26,64*,42,4,1,52*,47*
CC1=C(C(=O)OCc2ccc3c(c2)OCO3)C(c2ccc(O)c([N+](=O)[O-])c2)NC(=O)N1 (stereo unspecified),16,-15,51*,.,-8,-7,35,.
Cc1noc2ncnc(Sc3ccccc3Cl)c12,-10,.,70*,-9,0,-13,-4,.
COc1ccccc1C(=O)NCC(=O)n1nc(C)cc1C,8,-9,20,-13,-8,1,.,.
COc1ccc(CN(C)C[C@H]2Oc3c(NC(=O)CCCCCC(=O)Nc4ccccc4N)cccc3C(=O)N([C@H](C)CO)C[C@@H]2C)cc1,.,28,.,.,.,.,.,.
C[C@H](CO)N1C[C@H](C)[C@@H](CN(C)C(=O)c2cc(Cl)cc(Cl)c2)OCc2ccccc2-c2ccccc2C1=O,.,-23,.,.,.,.,.,.
COc1ccc(Cl)cc1Nc1nc(N)c2ccccc2n1,-41,-46,-70,18,-7,5,.,.
O=[N+]([O-])c1cc(Cl)c(O)c2ncccc12,10,14,51*,.,-2,.,54*,56*
C[C@H](CO)N1C[C@H](C)[C@@H](CN(C)C)Oc2ccc(NC(=O)CCC(F)(F)F)cc2CC1=O,.,17,.,.,.,.,.,.
CC(C)NC(=O)Nc1ccc2c(c1)C(=O)N([C@@H](C)CO)C[C@@H](C)[C@@H](CN(C)CC1CCCCC1)O2,.,-5,.,.,.,.,.,.
O=C(NC1CCCCCC1)C1CCC(CNS(=O)(=O)c2ccc(Br)s2)CC1 (stereo unspecified),32,.,51*,4,10,20,11,.
CCOC(=O)c1ccc(Oc2cc(C)nc(SC)n2)cc1,1,.,56*,68,2,2,58*,49*
Nc1nc(NC(=O)c2ccccc2)nn1-c1ccccc1,-57,-50,-16,0,-33,-3,.,.
Nc1ccc(C(=O)OCc2nc3cc4ccccc4cc3[nH]2)cc1,-6,13,74*,42,0,-1,82*,34
O=C(Nc1nc(NC(=O)c2ccco2)n(-c2ccccc2)n1)c1ccccc1,?,.,74*,27,30,89*,64*,46*
O=C(NCC(c1cccs1)N1CCOCC1)c1cn(-c2ccccc2)nc1-c1ccc(Cl)cc1 (stereo unspecified),7,.,63*,20,10,11,25,.
CCCC(=O)Nc1ccc2c(c1)OC[C@H](C)N(CCC)C[C@H](C)[C@@H](OC)CN(C)C2=O,.,-14,.,.,.,.,.,.
CCN1C(=O)c2cccc3c(NC(=O)c4ccc(OC)c(OC)c4)ccc1c23,-6,-19,54*,-1,7,.,24,.
Cc1ccc(NC(=S)NCCC(c2ccccc2)c2ccccc2)c(C)c1,24,.,61*,15,0,5,4,.
COc1ccc2c3c([nH]c2c1)[C@@H](CO)N(Cc1nccs1)CC31CCN(C(=O)C2CCC2)CC1,.,-17,.,.,.,.,.,.
C[C@H]1CN([C@@H](C)CO)C(=O)Cc2cc(NC(=O)Nc3ccc(C(F)(F)F)cc3)ccc2O[C@H]1CN(C)Cc1ccc(Cl)c(Cl)c1,.,49,.,.,.,.,.,.
O=c1[nH]c(SCc2ccc(Cl)cc2)nc2ccccc12,6,-6,16,-2,-13,-3,.,.
